# Assay results reported in PubChem BioAssay AID2551 (National Center for Advancing Translational Sciences (NCATS), 2010).
# Where “and” joins values, the source holds several entries; their conditions need not be identical. Equal values may be shown once. Screen size: about 310,000 compounds; about 17,000 (5.5%) were called active. Another 11% or so got no clear call; they are omitted. The call rests on the fitted dose curve; in most records, active means well fitted inhibition curve with a large enough effect; inconclusive means small, poorly fitted or top-dose-only effect, or effect the other way; inactive means no such curve, though single readings can be large or run the other way. Only a selection was taken, and actives are over-represented in it overall. The source holds several records for some structures; these can differ, active in one and inactive in another.
# Target: Nuclear receptor ROR-gamma (Mus musculus) (UniProt P51450)
# Assay: qHTS for inhibitors of ROR gamma transcriptional activity; further: nearly all actives have a fitted effect of over 60% in size
# Conditions: Drosophila S2 Gal4-RORgamma UAS-luciferase reporter, 20 h; series mostly up to 53.6 µM; activity change, negative = inhibition: at the top concentration
# In short: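 Schneider cells (Drosophila), stable Gal4 DBD–ROR gamma + UAS-luc; 1 hr cmpd preincubation; Cu2+ induction 700 uM final; 20 hr ambient; luminescence.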
# On the % scale 0 is the no-effect control and ±100 the full control effect; potency means the concentration at half of the fitted maximal effect.
# Nuclear receptor ROR-gamma (Mus musculus), sequence (P51450 whole entry, looked up): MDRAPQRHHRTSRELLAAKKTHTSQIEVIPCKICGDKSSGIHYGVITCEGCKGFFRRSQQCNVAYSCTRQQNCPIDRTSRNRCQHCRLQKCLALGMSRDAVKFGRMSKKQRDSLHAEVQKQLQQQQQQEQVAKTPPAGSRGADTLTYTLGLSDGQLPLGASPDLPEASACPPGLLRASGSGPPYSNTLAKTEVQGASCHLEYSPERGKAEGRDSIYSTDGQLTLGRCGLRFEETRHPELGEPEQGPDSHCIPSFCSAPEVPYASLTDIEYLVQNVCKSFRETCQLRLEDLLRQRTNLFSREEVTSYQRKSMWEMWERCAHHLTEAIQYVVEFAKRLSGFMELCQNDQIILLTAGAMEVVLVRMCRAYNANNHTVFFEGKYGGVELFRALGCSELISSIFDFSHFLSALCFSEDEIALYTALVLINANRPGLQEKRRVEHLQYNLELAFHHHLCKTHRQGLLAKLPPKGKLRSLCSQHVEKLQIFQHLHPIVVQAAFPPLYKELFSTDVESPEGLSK
SMILES,"activity change, negative = inhibition",Potency
S=c1[nH]nc(-c2cc(-c3ccccc3)n[nH]2)n1/N=C/c1c2ccccc2cc2ccccc12,,7.94 µM (active)
COc1cc(C2C(C(=O)c3ccco3)=C(O)C(=O)N2c2cc(C)on2)ccc1OCc1ccccc1 (stereo not drawn),2.05% (inactive),
Cc1ccc(CN(CC(=O)NC2CCCCC2)C(=O)c2csnn2)cc1,-2.84% (inactive),
CC(N=Cc1nc(-c2ccccc2)oc1O)c1ccccc1 (stereo not drawn),20.3% (inactive),
Cc1[nH]c(C)c(S(=O)(=O)N2CCN(c3cccc(C(F)(F)F)c3)CC2)c1C(=O)N1CCCC1,-17.9% (inactive),
COC(=O)CSc1nccc(-c2cccs2)n1,-8.26% (inactive),
COc1cc(OC)c(NS(=O)(=O)c2cn(C)cn2)cc1Cl,-31.2% (inactive),
COC(=O)[C@]1(S(=O)(=O)c2ccccc2)C[C@@H]2ON=C(c3ccc(OC)cc3)[C@@H]2C1,2.22% (inactive),
Cc1ccc(Cn2c(NC(=O)c3ccco3)nc3ccccc32)cc1,,0.282 µM (active)
Cc1cccnc1NC(=O)Cn1c(=O)oc2ccccc21,13.7% (inactive),
Cc1cc(C)c(NC(=O)CN2CCCCCC2)c(C)c1,-2.87% (inactive),
COc1ccc(C(=O)Cc2cnn(-c3ccccc3)c2)c(O)c1,27.6% (inactive),
CCOc1ccccc1Nc1ccc2nonc2c1[N+](=O)[O-],7.05% (inactive),
COc1ccc2[nH]c(=O)c(CN(Cc3cccnc3)S(=O)(=O)c3ccccc3F)cc2c1,21.1% (inactive),
CC(=O)Nc1ccc(-c2csc(NC(=O)Nc3ccccc3)n2)cc1,30.4% (inactive),
CC(=O)OCC(=O)[C@@]1(O)CC[C@@H]2[C@H]3CCC4=CC(=O)C=C[C@]4(C)[C@]3(F)[C@@H](O)C[C@@]21C,-4.5% [at 2.98 µM] (inactive),
COc1ccc(/C=C2\SC(=O)N(CCC(=O)NCCCn3ccnc3)C2=O)cc1,-6.56% (inactive),
CN(C)CCCN(C(=O)COc1ccccc1)c1nc2c(Cl)cccc2s1,-9.36% (inactive),
CCCC(=O)Nc1cccc(NC(=S)NC(=O)C(C)Oc2ccc(Cl)cc2Cl)c1 (stereo not drawn),,6.31 µM (active)
Cc1cc(C)cc(NC(=S)NCCCN2CCOCC2)c1,-41.7% (inactive),
CCOc1ccc(C(=O)Nc2ccc(S(=O)(=O)Nc3cc(C)on3)cc2)cc1,30% (inactive),
COc1ccccc1C(=O)N(C1=NC(C)CS1)c1ccc(Cl)cc1 (stereo not drawn),16.1% (inactive),

SMILES,"activity change, negative = inhibition",Potency
COc1cccc(CNC(=O)Cn2c(=O)oc3cc(S(=O)(=O)N4CCCCC4)ccc32)c1,-5.77% (inactive),
[2H]C(CCOS(N)(=O)=O)c1ccccc1 (stereo not drawn),-1.7% (inactive),
Cc1cc(C)nc(NNC2=CC(=O)CC(C)(C)C2)n1,,17.8 µM (active)
COC(=O)C1CCCCN1C(=O)c1ccc(OC2CCN(C(C)=O)CC2)c(OC)c1 (stereo not drawn),0% (inactive),
Cc1cc(C)n(-c2nc(SCC(=O)N3CCCC3)c3c4c(sc3n2)CCCC4)n1,,6.31 µM (active)
Cc1nn(Cc2ccccc2)c(Cl)c1C(=O)OC1CCOC1=O (stereo not drawn),-0.363% (inactive),
Clc1ccc2nc(CSc3ccccc3)cn2c1,,14.1 µM (active)
CCn1c(=O)c2ccccc2n(CC(=O)N2CCCc3ccccc32)c1=O,-16% (inactive),
COc1cccc(CNC(=O)COc2cc(O)c3c(c2)OC(C)(C)CC3=O)c1,4.48% (inactive),
COc1ccc([N+](=O)[O-])cc1NCC(=O)c1ccc(C)cc1,12.3% (inactive),
CC(C)[C@@H](NC(=O)OC(C)(C)C)C(=O)NCC1CCC(C(=O)N[C@@H](Cc2ccccc2)C(=O)O)CC1 (stereo partly drawn),10.4% (inactive),
Cc1cc(C)nc(NC2=NCC(=O)N2c2ccc(Cl)cc2)n1,,0.224 µM (active)
O=C(Nc1ccn(Cc2ccccc2)n1)c1cccc(F)c1,-19.5% (inactive),
CN(Cc1ccc2nsnc2c1)Cc1nc(Cc2cccc(F)c2)no1,5.49% (inactive),
COc1ccc(N(CC(=O)Nc2cc(OC)ccc2OC)S(=O)(=O)c2c(C)noc2C)cc1,-1.57% (inactive),
COc1cc(C2/C(=C(\O)c3ccc4c(c3)CC(C)O4)C(=O)C(=O)N2c2nnc(C)s2)cc(OC)c1OC (stereo not drawn),32.8% (inactive),
CC1CCN(C(=O)c2ccc3c(=O)n4c(nc3c2)CCCCC4)CC1,-0.982% (inactive),
COc1cc(/C=N/n2c(C)n[nH]c2=S)ccc1OCc1ccccc1,,6.31 µM (active)
Cc1cnc(CN(C)C(=O)C2CCC(=O)N(CCc3cccc(F)c3)C2)[nH]1 (stereo not drawn),-3.15% (inactive),
Cc1cc(=O)oc(C)c1C(=O)N1CCCCC1,1.13% (inactive),
O=S(=O)(NCc1ccccn1)c1ccc(Br)s1,,8.91 µM (active)
CC(C)CCN(C(=O)c1csnn1)C(C(=O)NC1CCCC1)c1ccccc1 (stereo not drawn),-6.52% (inactive),

SMILES,"activity change, negative = inhibition",Potency
O=C(COc1ccc([N+](=O)[O-])cc1)Nc1cccc(C(=O)Nc2ccccc2C(=O)O)c1,5.24% (inactive),
CCOCCCN(C)C1CCN(C(=O)c2oc3ccccc3c2NC(=O)Cc2cccc([N+](=O)[O-])c2)CC1,-6.41% (inactive),
COc1cccc(CNC(=O)CCC2CCCN(C(=O)c3ccc(F)c(Cl)c3)C2)c1 (stereo not drawn),18.5% (inactive),
COc1cc(NC(=S)N2CCCC(C)C2)c(OC)cc1Cl (stereo not drawn),,12.6 µM (active)
O=C(Nc1cccnc1Cl)c1cc(-c2ccccc2O)on1,23.6% (inactive),
Cc1ccc(NC(=S)NC(=O)c2ccc(-c3ccccc3)cc2)c(C)c1,,4.47 µM (active)
COc1ccc(S(=O)(=O)N(C)CC(=O)N2CCCC2)cc1,-15.8% [at 1.91 µM] (inactive),
O=C(Nc1cnccn1)c1cccnc1,13.5% (inactive),
Cc1ccccc1-c1nc(CS(=O)(=O)CC(=O)NC(C)c2ccccc2)c(C)o1 (stereo not drawn),11.3% (inactive),
CCS(=O)(=O)N1Cc2ccccc2CC1C(=O)Nc1nc2ccc(F)cc2s1 (stereo not drawn),,4.47 µM (active)
COc1ccc(S(=O)(=O)NNC(=O)Nc2ccc(C)cc2)c(OC)c1,-9.69% (inactive),
Cc1cc(=O)cc(C)n1-c1ccc(Cl)c(Cl)c1,28% (inactive),
O=C(NC(=S)Nc1ccccc1N1CCCCC1)c1ccc(F)cc1,,3.98 µM (active)
CCc1ccc(OCC(=O)N(Cc2ccccc2)C2CCS(=O)(=O)C2)cc1 (stereo not drawn),10.7% (inactive),
O=C(c1cnn(-c2ccc(Cl)cc2)c1)c1ccccc1O,-38.1% (inactive),
COc1cccc(Cn2cc(/C=N/NC(=O)c3cc(O)cc(O)c3)c3ccccc32)c1,-0.821% (inactive),
O=C(NCCCc1ccccc1)C(=O)c1c[nH]c2ccccc12,15.9% (inactive),
Cc1cccc(NC(=O)c2nc[nH]c2C(=O)NCC(=O)OCc2ccccc2)c1,,12.6 µM (active)
COc1ccccc1N1CCN(S(=O)(=O)CCNC(=O)c2ccc(OC(C)C)cc2)CC1,38% (inactive),
Cc1onc(-c2ccccc2)c1C(=O)N1CCOCC1,-18.9% (inactive),
Cc1cc(C(=O)N/N=C/c2ccccc2[N+](=O)[O-])c(C)o1,14.4% (inactive),
CCC1=Nc2cc(C(=O)NCCCN3CCOCC3)ccc2Sc2ccc(Br)cc21,2.37% (inactive),

SMILES,"activity change, negative = inhibition",Potency
Cc1ccc2cc(C)c(N3CCN(c4ccc(F)cc4)CC3)nc2c1,25.8% (inactive),
Cc1ccc(-c2csc(NC(=O)c3cnccn3)n2)cc1C,,2.24 µM (active)
Cc1ccc(-c2nc3ccccc3[nH]2)cc1NC(=O)c1sc2ccccc2c1Cl,-7.38% (inactive),
CCOc1ccc(N(CC(=O)NCC2CCCO2)S(=O)(=O)c2ccc(C)cc2)cc1 (stereo not drawn),-1.53% (inactive),
CC(NC(=O)C(=O)NN=C1CCC(C(C)(C)C)CC1)c1ccccc1 (stereo not drawn),-12.8% (inactive),
O=C(CCCn1c(=O)[nH]c2cc(Cl)ccc2c1=O)NCCN1CCN(c2ccccc2)CC1,-12.5% (inactive),
COc1ccc(-n2nnnc2-c2nc3ccccc3s2)cc1,,12.6 µM (active)
COc1cc(Cl)ccc1OCc1cc(C(=O)N(C)CCc2c(C)n[nH]c2C)no1,42% (inactive),
CNC(=O)c1ccsc1NC(=O)c1ccc(S(=O)(=O)N2CCOCC2)cc1,34.6% (inactive),
O=C(COC(=O)/C=C/c1cccs1)NC1CCCCC1,21.6% (inactive),
CN(Cc1ccccn1)Cc1nc(-c2ccc(Cl)cc2)no1,-8.55% (inactive),
COc1ccc(CCN2C(=O)c3[nH]nc(-c4ccccc4O)c3C2c2ccc(C)cc2)cc1OC (stereo not drawn),-39.7% (inactive),
CC(C)(C)c1ccc(CN2C(=O)c3ccccc3S2(=O)=O)cc1,22.5% (inactive),
O=C(O)c1ccc(/C=N/Nc2nc(N3CCCCC3)nc(N3CCCCC3)n2)cc1,-42.2% (inactive),
CCc1ccc(OCC(O)CN2CCN(CCO)CC2)cc1 (stereo not drawn),6.29% (inactive),
Cc1ccccc1C(=O)NC(=S)Nc1ccc(N2CCN(C(=O)c3ccccc3)CC2)cc1,,22.4 µM (active)
S=c1[nH]nc(CSCc2ccc(Cl)cc2Cl)n1-c1ccccc1,,1.26 µM (active)
CCOC(=O)CN/C=C(\C#N)c1ccc(F)cc1,4.9% (inactive),
CC1CC(=O)Nc2ccccc2N1S(=O)(=O)c1cccs1 (stereo not drawn),-18.1% (inactive),
O=C(CCc1nc2ccccc2c(=O)[nH]1)OCC(=O)c1cccc(Cl)c1,-5% (inactive),
Cc1nnc(SCC(=O)NCc2ccccc2)s1,30.7% (inactive),
Cc1cccn2c(=O)c(C=O)c(Nc3ccc(S(N)(=O)=O)cc3)nc12,-41.3% (inactive),

SMILES,"activity change, negative = inhibition",Potency
O=C(Nc1ccc(Br)cc1)c1cc(S(=O)(=O)Nc2ccccn2)ccc1Cl,-0.848% (inactive),
COc1cccc(CNC(=O)c2n[nH]c3ccccc23)c1,34.4% (inactive),
O=C(N/N=C/c1cc([N+](=O)[O-])ccc1O)/C(=C\c1cccs1)NC(=O)c1ccccc1,,11.2 µM (active)
CN(C)S(=O)(=O)c1cccc(NC(=S)N/N=C/C(=O)c2ccccc2)c1,21.3% (inactive),
O=C(CNC(=O)c1cccnc1)N/N=C/c1cccnc1,-2.45% (inactive),
CN(CCNC(=O)c1cc2c(-c3ccccc3F)nn(C)c2s1)C1CCCCC1,-20.2% (inactive),
O=C(NCCc1ccccc1Cl)C1CCC(=O)N(CCCc2ccccc2)C1 (stereo not drawn),4.06% (inactive),
COc1ccc(C(=O)C2CCCN(C(=O)c3cc(C)on3)C2)cc1F (stereo not drawn),11% (inactive),
CC1=NN(C(=O)CCCc2ccccc2)C(O)(C(F)(F)F)C1 (stereo not drawn),,4.47 µM (active)
COc1c(O)cc2oc(-c3ccc(O)c(O)c3)cc(=O)c2c1O,,inactive and 12.6 µM (active)
C=C(C)COc1ccc(-c2nc(N)ncc2-c2ccccc2OC)c(O)c1,21.4% (inactive),
CCCCNC(=O)c1c[nH]c2ccc(S(=O)(=O)Nc3ccc(OCC)cc3)cc2c1=O,,7.94 µM (active)
O=S(=O)(/N=C(/Nc1ccccn1)c1ccccc1)c1ccc(Cl)cc1,38.3% (inactive),
CC(C)[C@H](NC(=O)N1CCn2c1nc1ccccc12)C(=O)NCCc1ccccc1,36.9% (inactive),
COc1ccc(S(=O)(=O)N(CC(=O)N/N=C/c2ccc(C(=O)O)cc2)Cc2ccccc2)cc1OC,-0.595% (inactive),
CC(C)CNC(=O)C(=O)NCC(c1ccc2c(c1)OCO2)N1CCOCC1 (stereo not drawn),-9.72% (inactive),
O=C(Nc1ccccc1)Nc1nc2ccccc2s1,-23.2% (inactive),
O=[N+]([O-])c1c(NCCO)cc(Sc2nc3ccccc3s2)c2nonc12,,2.82 µM (active)
O=C1CCCC2=C1C(c1ccccc1)n1c(s/c(=C/c3cccc(F)c3)c1=O)=N2 (stereo not drawn),1.43% (inactive),
CC1C(=O)Nc2ccc(S(=O)(=O)N3CCN(c4ccccc4F)CC3)cc2NC1=O (stereo not drawn),31.3% (inactive),
